Laboratory results: PubChem BioAssay AID686959 (The Scripps Research Institute Molecular Screening Center, 2013)
The source made the active and inactive calls. No cut-off is given here; in the data, nearly all actives have IC50 up to about 8.1 µM.

Test: binders of r(CAG) RNA repeats, dose response, biochemical, fluorescence (AID 686959)
Settings: r(CAG) RNA repeat binding

IC50, active:
CCCOc1ccc(N2C(=O)CC(S/C(N)=N/N=C(\C)c3cccs3)C2=O)cc1 (centres undefined) 7760 nM, C/C(=N\N=C(/N)SC1CC(=O)N(c2cccc(Cl)c2)C1=O)c1cccs1 (centres undefined) 5190 nM, CC(C)c1ccc(C2c3[nH]c4ccccc4c3C[C@H]3C(=O)N(c4ccccc4C(=O)N4CCC[C@@H]4C(=O)O)C(=O)N23)cc1 (some centres undefined) 2840 nM, COc1ccc(Cn2c(O)c(/C=N/NC(=O)c3cccnc3)c3ccccc3c2=O)cc1 3070 nM, O=C(C1=C(O)C(=O)N(c2nc3ccc(Cl)cc3s2)C1c1ccco1)c1ccco1 (centres undefined) 987 nM, Oc1ccc(/C=N/Nc2ccnc3cc(Cl)ccc23)c(O)c1O 2500 nM, C=CCOc1c(OC)cc(/C=N/Nc2cccc(C(=O)O)c2)c(Br)c1Br 2280 nM, N#CC1=C(S)N(c2ccccc2)C(c2ccc(-c3cc(Cl)ccc3Cl)o2)NC1=O (centres undefined) 1470 nM, N#C/C(C(=O)Nc1ccc(Cl)cc1)=C(/S)Nc1ccccc1 6140 nM, CCOC(=O)C1=C(C)NC(SCc2cc(=O)[nH][nH]2)=C(C#N)C1c1cccs1 (centres undefined) 7400 nM, CC1=NN(C(N)=S)C(=O)C1N=Nc1c(Br)cc(Br)cc1Br (centres undefined) 5730 nM, COc1cc(/C=C2\C(=O)N(c3ccc(NC(C)=O)cc3)N=C2c2ccccc2)ccc1O 2900 nM, Cc1cc(N2C(=O)C(O)=C(C(=O)c3cc4ccccc4o3)C2c2cccc(Cl)c2)no1 (centres undefined) 1190 nM, N#CC1=C(N)n2c(s/c(=C\c3ccco3)c2=O)=C(C#N)C1c1ccco1 (centres undefined) 5380 nM, CCc1nnc(NS(=O)(=O)c2ccc(N/C=C/C(=O)c3ccc(C)cc3)cc2)s1 1900 nM, N#CC(C#N)=C(Nc1ccc(F)cc1)SCc1cccc(Br)c1 7570 nM, COC(=O)c1sc(N2C(=O)C(O)=C(C(=O)c3ccc(C)o3)C2c2ccc([N+](=O)[O-])cc2)nc1C (centres undefined) 636 nM, N/C(=N\N=C\c1cccs1)SC1CC(=O)N(c2ccc(Br)cc2)C1=O (centres undefined) 8270 nM, CC1=C(C#N)c2nc(N)c(C#N)c(C)c2/C1=C\c1ccc(-c2ccccc2C(=O)O)o1 2570 nM, CCCOc1cccc(C2C(C(=O)c3ccc(C)o3)=C(O)C(=O)N2c2nc(C)c(C(C)=O)s2)c1 (centres undefined) 4060 nM, CC(C)c1ccc(C2c3[nH]c4ccccc4c3C[C@H]3C(=O)N(c4ccccc4C(=O)N4CCC[C@H]4C(=O)O)C(=O)N23)cc1 (some centres undefined) 3350 nM, COc1ccc2nc(N3C(=O)C(O)=C(C(=O)c4ccco4)C3c3ccc(OC)c(OC)c3)sc2c1 (centres undefined) 2040 nM, Cc1ccc2c(c1)c(N=Nc1cccc(C(=O)O)c1)c(O)n2C 5070 nM, Cc1noc(NS(=O)(=O)c2ccc(NC(=O)COc3ccc(Cl)cc3Cl)cc2)c1C 2830 nM, O=C(O)c1ccc(N2C(=O)CC(SC(=NCc3ccc4c(c3)OCO4)Nc3ccc(F)cc3)C2=O)cc1 (centres undefined) 2890 nM, O=C(O)CCCCCn1c(O)c(C=C2N=c3ccccc3=N2)sc1=S 3870 nM, Cc1ccc2nc(N3C(=O)C(O)=C(C(=O)c4ccco4)C3c3ccc(C)o3)sc2c1 (centres undefined) 624 nM, CC(=O)C1=C(O)C(=O)N(c2cc(C(C)(C)C)on2)C1c1ccc(Br)cc1 (centres undefined) 2490 nM, O=c1[nH]n2c(=O)c3c([nH]c2c1N=Nc1cccc(Cl)c1)CCC3 2330 nM
